Results from PubChem BioAssay AID485395 (ICCB-Longwood Screening Facility, Harvard Medical School, 2010).
About 55 (0.05%) of roughly 120,000 compounds were called active. The sample holds actives, similar compounds and a random draw of the others, so the mix is not that of the screen. Rule as the data show it: active = inhibition above about 25% (passing the limit was not always enough); inactive = the rest.

test system: replicative DNA helicase (DnaC/DnaB), Staphylococcus aureus; test: S. aureus DnaC helicase unwinding inhibition – biochemical, fluorescence unwinding readout, primary screen (AID 485395);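 also: 0% = mean of negative control wells and 100% = mean of positive control wells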; settings: purified S. aureus helicase, fluorescence unwinding assay; stronger effect = higher value; concentration not given here

inhibition, inactive:
COc1ccccc1N=Cc1c(O)n(-c2ccccc2OC)c(=O)[nH]c1=O 8%
CC(=O)N1CCc2c(sc3c2c(=O)n(Cc2ccccc2)c(=O)n3Cc2cccc(C)c2)C1 -4%
CN(C)c1ccc(NC(=O)CSc2nnc(C3CC3)n2N)cc1 -15%
Cc1nc(-c2ccccc2)sc1C(=O)NCC1CCCO1 (centres undefined) -20%
COc1ccc(-c2cc3c(n2Cc2ccc(F)cc2)CC(C)(C)CC3=O)cc1 -11%
Cc1cc(=O)n(-c2cccc(C(F)(F)F)c2)[nH]1 -1%
CC(C)Cn1c(SCC(=O)Nc2ccccc2)nc2ccccc21 14%
Cc1[nH]n(-c2ccccc2)c(=O)c1CCC#N -6%
CC(C)CCNS(=O)(=O)c1ccc2[nH]c3c(c2c1)CCCC3 -2%
COc1ccc(C(=O)n2c(SC)nc3ccccc32)cc1OC -17%
COCCN1Cc2cccc(C(=O)NCc3ccco3)c2C1=O -9%
COc1nc(-c2ccccc2)ccc1-c1noc(C(C)C)n1 2%
Nc1c(NCC(c2ccco2)N2CCCCC2)c(=O)[nH]c(=O)n1Cc1ccccc1 (centres undefined) 9%
Cc1ccc(CN(C)C(=O)c2n[nH]c3ccccc23)o1 -4%
CC1=NN(C(N)=S)C(=O)C1 -7%
Cc1cc(NC(=O)COC(=O)C2=COCCO2)n(-c2ccccc2)n1 4%
Cc1sc2nc(CN3CCCC3)nc(NC(C)C)c2c1C -5%
O=C(N/N=C/c1ccc(F)cc1)c1n[nH]c2c1CCC2 15%
CCCCSc1nc2ccccc2[nH]1 -5%
COc1ccc(/C=C/C(=O)CC(=O)c2ccccc2O)cc1 -17%
COCc1cc(C)nc(SCC(=O)NC2C3CC4CC(C3)CC2C4)c1C#N (centres undefined) 1%
c1ccc(CCNCc2cn[nH]c2-c2cccs2)cc1 -16%
CC(=O)Nc1nonc1Nc1csc(CC#N)n1 -1%
COC(=O)c1sc(NC(=O)Cn2cnc3sccc3c2=O)c(C(=O)OC)c1C -7%
CCN(CC)C(=O)c1ccc(CS(=O)c2cccc(Cl)c2)o1 (centres undefined) 24%
C1=C(c2ccccc2)Nc2ncnn2C1c1ccco1 (centres undefined) -1%
O=C(COC(=O)C1CC1)c1ccccc1Br -9%
N#Cc1ccc(NC(=O)/C=C/c2ccccc2)cc1 4%
c1ccc(-n2nnnc2N2CCCC2c2nc3ccccc3s2)cc1 (centres undefined) -12%
